# Source: PubChem (several laboratories)
# FAS-TE inh = blocks the thioesterase domain of human fatty acid synthase | recombinant FAS-TE, OMFH fluorogenic substrate, fluorescence endpoint | inhibition, % at 15 µM | 0.67% of 360,000 active | AID 602261;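 active = compounds whose normalised, plate-corrected inhibition of enzyme fluorescence in the single-dose primary screen is 50% or more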;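 note: 0% = DMSO with enzyme and 100% = substrate without enzyme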
# Target sequence (P49327 whole entry, looked up, the tested form may be a part): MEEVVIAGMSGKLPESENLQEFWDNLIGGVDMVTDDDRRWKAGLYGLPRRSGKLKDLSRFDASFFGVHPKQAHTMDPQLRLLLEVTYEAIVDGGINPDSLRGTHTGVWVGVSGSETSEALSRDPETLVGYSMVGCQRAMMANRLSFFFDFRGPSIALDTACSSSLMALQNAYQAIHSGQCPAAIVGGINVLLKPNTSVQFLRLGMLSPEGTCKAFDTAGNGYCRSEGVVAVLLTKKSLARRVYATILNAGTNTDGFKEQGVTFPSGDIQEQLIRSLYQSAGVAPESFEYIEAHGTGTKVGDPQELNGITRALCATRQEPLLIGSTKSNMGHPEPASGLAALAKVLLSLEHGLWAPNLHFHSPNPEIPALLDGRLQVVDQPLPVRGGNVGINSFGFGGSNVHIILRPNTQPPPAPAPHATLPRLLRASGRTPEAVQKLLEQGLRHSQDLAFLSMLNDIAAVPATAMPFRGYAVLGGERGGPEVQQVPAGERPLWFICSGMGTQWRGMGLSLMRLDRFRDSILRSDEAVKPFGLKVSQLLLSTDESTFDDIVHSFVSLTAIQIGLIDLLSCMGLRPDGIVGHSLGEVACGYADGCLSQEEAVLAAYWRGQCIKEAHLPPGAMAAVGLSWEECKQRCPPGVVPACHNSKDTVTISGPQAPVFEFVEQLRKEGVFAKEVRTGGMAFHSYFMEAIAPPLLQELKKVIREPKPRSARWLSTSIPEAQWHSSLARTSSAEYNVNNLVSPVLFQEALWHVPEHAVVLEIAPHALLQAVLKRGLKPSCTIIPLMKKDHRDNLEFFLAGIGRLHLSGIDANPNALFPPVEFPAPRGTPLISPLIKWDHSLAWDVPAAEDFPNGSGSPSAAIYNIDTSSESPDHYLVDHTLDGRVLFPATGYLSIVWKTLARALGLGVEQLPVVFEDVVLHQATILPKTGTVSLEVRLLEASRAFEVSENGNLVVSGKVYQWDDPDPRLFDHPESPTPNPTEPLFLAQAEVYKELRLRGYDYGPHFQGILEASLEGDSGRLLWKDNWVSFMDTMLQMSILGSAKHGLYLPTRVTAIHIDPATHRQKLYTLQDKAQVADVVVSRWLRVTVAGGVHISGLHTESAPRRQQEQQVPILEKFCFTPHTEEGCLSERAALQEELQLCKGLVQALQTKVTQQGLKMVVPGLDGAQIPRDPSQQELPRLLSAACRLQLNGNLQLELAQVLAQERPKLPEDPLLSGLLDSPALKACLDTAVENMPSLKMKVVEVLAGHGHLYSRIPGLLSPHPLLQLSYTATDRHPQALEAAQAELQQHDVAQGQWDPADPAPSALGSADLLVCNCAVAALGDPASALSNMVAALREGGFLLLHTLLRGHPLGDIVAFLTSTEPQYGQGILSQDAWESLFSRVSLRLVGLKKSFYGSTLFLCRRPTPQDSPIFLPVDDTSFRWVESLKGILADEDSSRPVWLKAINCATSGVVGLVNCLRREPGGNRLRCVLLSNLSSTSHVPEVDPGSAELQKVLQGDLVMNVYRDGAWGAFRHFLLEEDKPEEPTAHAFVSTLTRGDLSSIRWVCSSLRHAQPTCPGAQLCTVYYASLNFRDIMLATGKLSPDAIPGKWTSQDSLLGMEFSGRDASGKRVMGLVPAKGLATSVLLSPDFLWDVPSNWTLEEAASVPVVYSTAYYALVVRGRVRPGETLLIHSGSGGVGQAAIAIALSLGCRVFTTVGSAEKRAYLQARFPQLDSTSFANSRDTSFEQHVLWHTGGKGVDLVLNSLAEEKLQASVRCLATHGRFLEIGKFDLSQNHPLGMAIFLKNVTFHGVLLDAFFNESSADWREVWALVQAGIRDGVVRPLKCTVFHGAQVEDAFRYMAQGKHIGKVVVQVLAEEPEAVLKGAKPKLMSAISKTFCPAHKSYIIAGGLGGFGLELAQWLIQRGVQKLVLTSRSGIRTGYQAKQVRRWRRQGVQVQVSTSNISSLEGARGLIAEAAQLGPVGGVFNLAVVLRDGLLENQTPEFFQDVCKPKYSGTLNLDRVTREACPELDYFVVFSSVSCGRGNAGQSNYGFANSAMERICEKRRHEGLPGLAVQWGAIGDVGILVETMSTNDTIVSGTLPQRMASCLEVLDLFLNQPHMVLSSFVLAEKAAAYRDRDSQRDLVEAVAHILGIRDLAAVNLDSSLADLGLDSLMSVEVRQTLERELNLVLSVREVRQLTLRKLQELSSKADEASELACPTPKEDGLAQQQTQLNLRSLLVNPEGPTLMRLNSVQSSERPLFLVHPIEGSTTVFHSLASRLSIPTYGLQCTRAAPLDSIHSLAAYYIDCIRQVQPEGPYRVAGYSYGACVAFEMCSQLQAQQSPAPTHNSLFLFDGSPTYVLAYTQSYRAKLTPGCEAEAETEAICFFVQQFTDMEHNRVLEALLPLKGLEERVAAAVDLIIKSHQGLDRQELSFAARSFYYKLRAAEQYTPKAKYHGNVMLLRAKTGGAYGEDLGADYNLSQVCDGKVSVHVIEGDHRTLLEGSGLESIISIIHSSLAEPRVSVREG
# GRIN3A LBD mod = modulates the human NR3A ligand-binding domain; NR3A LBD differential scanning fluorimetry, Tm shift; 0% = protein alone, 100% = glycine-bound protein; Tm shift relative to glycine control, % at 25 µM; 2.5% of 340,000 active;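 active = melting temperature shift of at least 10% of the positive control shift, at one fixed dose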
# NadD block = NadD (S. aureus) enzyme inhibition; purified NadD enzyme, colorimetric absorbance read-out; inhibition, % at 20 µM; 0.78% of 360,000 active; in the data active = inhibition above about 26%
# rCAG RNA binder = molecules binding r(CAG) RNA repeats; inhibition, % at 3 µM; r(CAG) RNA repeat, TO-PRO-1 dye displacement fluorescence; 1.3% of 370,000 active;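 active = inhibition above the plate cutoff, the mean of all test compounds on that plate plus 3 SD, cut at about 35% in these data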;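 note: 0% = DMSO alone and 100% = 100 µM mitoxantrone as full dye displacement; higher means more dye released from RNA so lower well fluorescence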
# * = called active by the depositor; i = inactive; x = no result shown. A selection: hits, their analogues and other compounds. The true share with any hit is near 4.3%.
SMILES,FAS-TE inh,GRIN3A LBD mod,NadD block,rCAG RNA binder
Cc1cc(N/N=C\c2ccccc2)nc(-c2ccccc2O)n1,37.6,31.2*,3.6,7.6
CCOC(=O)[C@H]1[C@H]2COc3cc(OC)ccc3[C@@H]2N2C(=O)c3ccc(C)cc3NC(=O)[C@@]12C,4.8,-2.5,-2.1,-0.5
Cn1c(SCC(=O)c2ccc3c(c2)Cc2ccccc2-3)nnc1-c1ccccc1,11.7,1.3,9.9,11.4
COc1ccc2c(Cl)c(C(N)=O)sc2c1,-9.4,34.0*,-4.5,0.3
Cc1nc2c(N=Nc3ccccc3F)c(N)nn2c(N)c1C#N,-1.7,15.0*,18.5,12.7
COCCCNC(=O)C[C@H]1C[C@@]2(C(=O)OC)C(=C[C@H](C(C)(C)C)O[C@@H]2C)N(CCc2ccc(OC)c(OC)c2)C1=O,x,x,x,-2.5
COc1ccc(NC(=O)c2cc(-c3cc(C)c(C)cc3O)n[nH]2)c(OC)c1,2.7,42.0*,4.1,22.1
Cc1cc(NN)nc2ccc(Cl)cc12,-1.9,12.2*,5.0,-0.5
C=CC(C)(C)c1c(O)c(CC=C(C)C)c(O)c2c(=O)c3ccc(O)c(O)c3oc12,20.3,32.7*,3.1,x
CC(C)c1ccc(-c2cc(C(=O)N3CCOCC3)c3cc(Br)ccc3n2)cc1,26.3,18.6*,4.4,-0.1
C[C@@H]1CCN(C2CC2)S(=O)(=O)c2c(cccc2N2CC[C@@H](O)C2)O1,x,x,x,3.8
N#Cc1ccc(C(=O)Nc2cc(S(=O)(=O)Nc3ccc(Cl)cc3)ccc2N2CCCCC2)cc1,15.4,22.1*,23.1,29.4
Nc1[nH]c(C(=O)c2ccc(Cl)cc2)c(-c2ccc(Br)cc2)c1C(=O)NCc1ccc(Cl)cc1Cl,x,x,x,8.3
CC(C)=CCc1c(-c2ccc(O)cc2O)oc2cc3c(c(O)c2c1=O)C=CC(C)(C)O3,x,31.4*,x,x
C=CCN1C(=O)[C@H](CC(=O)N2CCN(C(=O)C3CC3)CC2)[C@@]2(C(=O)OCC)CCCC=C12,x,x,x,-1.3
Cc1cccc(C(=O)OCC(=O)N(C)CC(=O)Nc2ccc(Cl)c(C(F)(F)F)c2)c1,29.4,11.9*,-6.9,1.8
COc1ccc(/C=N/Nc2nc(N)cc(Cl)n2)cc1OC,-5.5,12.0*,-5.8,-0.1
Cc1cc(C)cc(OCC(=O)OCC(=O)NCc2cccs2)c1,-6.1,16.1*,-0.6,-1.1
COC(=O)c1ccc(Nc2cc(C)nc(-c3ccccc3O)n2)cc1,1.9,22.8*,5.0,4.3
O=C(O)c1ccccc1-c1ccc(/C=C/c2cc(C(F)(F)F)[nH]c(=O)n2)o1,-13.8,-1.9,2.6,i
CCCc1ccc(-c2cc(NC(=O)CSc3n[nH]c(N)n3)n(-c3ccccc3)n2)cc1,-36.3,18.1*,1.7,16.7
Cc1cc(NCCc2c[nH]c3ccccc23)ccc1Nc1cccnc1,x,x,x,9.2
CC(=O)c1cccc(NC(=O)c2ccc3c(c2)CCCC3)c1,11.8,-0.1,-3.8,2.1
O=C(O)/C(=C\c1cn(-c2ccccc2)nc1-c1cccnc1)NC(=O)c1ccccc1,-8.6,0.5,-2.7,2.3
COC(=O)C1CN(Cc2cn(CCC3OCCO3)nn2)CCS(=O)(=O)N1Cc1ccc(C)cc1 (stereo unspecified),x,x,x,4.6
SMILES,FAS-TE inh,GRIN3A LBD mod,NadD block,rCAG RNA binder
COc1ccc(Oc2nc(C(F)(F)F)nc3ccccc23)cc1,11.2,22.8*,-7.4,-2.3
COc1ccc(-c2ccc3c(n2)CCCN3S(=O)(=O)c2c(C)noc2C)cc1,x,x,x,5.0
O=C1C(NC(=O)C(F)(F)Br)CCCCN1Cc1cccc(C(F)(F)F)c1 (stereo unspecified),x,x,x,-0.1
COc1ccc(C(=O)/C=C/Nc2ccc(S(=O)(=O)Nc3cccc(C(C)=O)c3)cc2)cc1,17.7,13.5*,8.8,18.2
Cc1cc(C)c2nc(NCc3ccccc3O)sc2c1,16.7,27.3*,-3.6,12.2
O=C(Nc1ccc(Oc2cccnc2)cc1)c1cccc([N+](=O)[O-])c1,57.4*,2.6,-1.5,x
CN(CC(=O)Nc1ccc(Cl)c(C(F)(F)F)c1)C(=O)COc1cccc2cccnc12,7.7,x,2.7,4.6
CC1(C(=O)N2CCC(Oc3cccnc3)CC2)CC1,x,x,x,-0.7
O=C1CC(=O)N(CCNc2ncc(C(F)(F)F)cc2Cl)C(=O)N1,-4.1,-21.6,2.0,51.4*
O=C1NN(c2ccccc2)C(=O)/C1=C\c1ccccc1,-7.0,3.2,5.0,9.7
CC(C)CNS(=O)(=O)/C=C/c1cc2c(cc1CNC(=O)OC(C)(C)C)OCO2,x,x,x,4.9
COC(=O)c1cc(=O)nc(NN=C(C)C)s1,x,x,x,4.8
CCCNC(=S)Nc1cccc(C(F)(F)F)c1,-5.3,1.6,1.0,0.5
N#CC(C(=O)Nc1ccccc1)=C1CCCCC1,-1.7,0.1,-7.3,-2.0
Cc1ccc(/C=C\c2nccc3c2[nH]c2ccccc23)cc1,37.6,13.9*,18.4,14.9
NC(=S)NNC(=O)c1cc(C(F)(F)F)cc(C(F)(F)F)c1,-2.3,31.1*,-0.7,1.7
CCOc1ccc(-n2c(SCC(=O)Nc3ccc4c(c3)c3ccccc3n4CC)nnc2-c2cccnc2)cc1,x,x,x,15.1
C/C(=N\NC(=O)c1cc(-c2ccccc2)nc2ccccc12)c1ccc(Cl)cc1,x,x,x,6.5
Cc1ccc(-c2nn(-c3ccccc3)cc2C2CC(c3cccs3)=NN2C(=O)CCCC(=O)O)cc1 (stereo unspecified),-1.4,-5.6,23.9,9.3
Oc1ccc(/C=N/N2CCCCC2)c(O)c1,-2.7,33.4*,-4.3,0.7
COc1ccc(CCNC(=S)NCCc2c[nH]c3ccccc23)cc1,3.7,30.7*,-6.2,1.2
Cc1[nH]n(C(N)=S)c(=O)c1C(c1ccccc1)C(C#N)C#N (stereo unspecified),-2.7,-1.1,11.0,3.5
CCCCNc1c(-c2ccc(SC(C)CC)cc2)nc2cnccn12 (stereo unspecified),55.4*,-2.7,20.1,x
COc1cccc(C(=O)Nc2ccc3ccccc3c2)c1,11.7,30.4*,-10.1,4.8
O=C(CSc1nnc(COc2ccc(Cl)cc2)n1Cc1ccco1)Nc1cccc2ccccc12,x,x,x,7.0
SMILES,FAS-TE inh,GRIN3A LBD mod,NadD block,rCAG RNA binder
COc1cc(/C=N/NC(=O)c2cccc([N+](=O)[O-])c2)ccc1OCc1ccccc1,-10.1,22.2*,13.7,-0.9
O=C(NNC(=O)c1cccs1)Nc1cccc(Cl)c1,0.2,1.4,-2.1,1.5
Cc1ccc(C(=O)NCC(=O)Nc2ccc(C)c(S(=O)(=O)Nc3ccc(Cl)cc3)c2)s1,17.2,11.4*,26.1,19.4
O=C(Nc1ccc(Br)c(C(F)(F)F)c1)c1ccc(C(F)(F)F)cc1,45.7,23.9*,-4.6,3.7
O=C(NC(=S)Nc1cc(Cl)ccc1O)c1cccc(Br)c1,5.0,17.8*,6.7,15.5
N#C/C(=C/c1cccs1)c1nc2ccccc2[nH]1,-1.5,15.4*,0.1,3.4
N#CCCN(Cc1cccnc1)S(=O)(=O)c1ccc(S(=O)(=O)NC2CCCCC2)cc1,-4.8,13.7*,-5.2,-4.2
CCc1cccc(Nc2cc(C)n(-c3cccc(CC)c3)c(=O)c2)c1,x,x,x,1.6
